Screening data: PubChem, National Center for Advancing Translational Sciences (NCATS)
This is one part of a sample in which hits are shown more often than they occur.
FBPA Giardia inh: inhibitors of Giardia lamblia fructose-1,6-bisphosphate aldolase. purified Giardia FBPA. hit rate 0.71% among 290,000. Potency, µM (top dose mostly 59.6 µM), for inactives: at the highest dose activity, negative = inhibition, actives largely listed as inhibitors. AID 2451; note: potency is the fitted concentration of half-maximal effect; % is set by controls: 0 for no effect and ±100 for the full control effect; nearly all actives have a fitted effect of over 55% in size
Target sequence (A8B2U2 whole entry, looked up): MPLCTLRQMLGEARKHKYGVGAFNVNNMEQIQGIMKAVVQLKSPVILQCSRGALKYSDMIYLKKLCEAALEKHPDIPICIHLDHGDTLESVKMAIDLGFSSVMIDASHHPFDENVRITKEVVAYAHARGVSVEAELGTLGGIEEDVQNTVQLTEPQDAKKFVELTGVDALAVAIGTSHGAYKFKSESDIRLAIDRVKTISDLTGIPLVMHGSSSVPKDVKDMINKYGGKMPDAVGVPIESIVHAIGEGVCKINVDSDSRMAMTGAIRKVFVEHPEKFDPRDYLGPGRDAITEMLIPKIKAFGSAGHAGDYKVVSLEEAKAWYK
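Giardia FBPA (40 nM reagent) was preincubated 10 min at RT with compound (up to 57.5 uM final), then substrate plus GAPDH/TPI/NAD/arsenate coupling system with diaphorase/resazurin was added; resorufin fluorescence (525/598 nm) was read after 20 min.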
Shiga toxin inh: inhibitors of Shiga toxin in Vero cells; hit rate 9.2% among 290,000; inhibition, % at 38.7 µM; Vero cells, Shiga toxin protein synthesis inhibition reporter; in the data active = inhibition mostly above about 28%, no sharp cut-off; inactive = mostly below about 43%; note: 0% is about no effect
RE007 growth inh: less growth of the S. pombe RE007 Vpr strain; AID 651644; S. pombe RE007 Vpr strain, BacTiter-Glo ATP luminescence, 24 h; Potency, µM (doses to about 92.2 µM), for the others: at the highest dose activity change, negative = less growth, most hits filed as inhibitors; hit rate 0.21% among 360,000; active = well fitted falling curve with a large enough effect; inconclusive = small, poorly fitted or top-dose-only effect; inactive = no such curve, though single readings can be large or run the other way; note: potency is the fitted concentration of half-maximal effect; % is set by controls: 0 for no effect and ±100 for the full control effect; nearly all actives have a fitted effect of over 50% in size
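Fission yeast RE007 carrying one integrated HIV-1 vpr copy, seeded at OD 0.01 in PMG+AL medium with 23 nL pinned compound. Grown 24 h at 30 degrees; viability read by BacTiter-Glo luminescence after 5 min.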
Tb PYK inh: T. brucei pyruvate kinase inhibition | hit rate 0.12% among 410,000 | TbPYK enzyme, Kinase-Glo Plus ATP luminescence, 45 min | Q57TT1 | Potency, µM (titrated, usually from 76.8 µM), without a hit: top-dose activity, negative = inhibition, most hits filed as inhibitors | AID 624173; note: potency is the fitted concentration of half-maximal effect; % is set by controls: 0 for no effect and ±100 for the full control effect; nearly all actives have a fitted effect of over 50% in size
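Screened from lowest to highest concentration, compounds were pinned into TbPYK/substrate mixtures, and ADP (130 uM final) was added. Plates sat at room temperature for 45 min prior to Kinase-Glo Plus detection by luminescence.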
LmPK inhibitor: inhibitors of Leishmania mexicana pyruvate kinase | hit rate 0.37% among 290,000 | Q27686 | purified LmPK, Kinase-Glo ATP luminescence, 1 h | Potency, µM (top dose mostly 57.5 µM), inactives show at the top dose activity change, negative = inhibition, hits mostly inhibitors; note: potency is the fitted concentration of half-maximal effect; % is set by controls: 0 for no effect and ±100 for the full control effect
Target sequence (Q27686 whole entry, looked up): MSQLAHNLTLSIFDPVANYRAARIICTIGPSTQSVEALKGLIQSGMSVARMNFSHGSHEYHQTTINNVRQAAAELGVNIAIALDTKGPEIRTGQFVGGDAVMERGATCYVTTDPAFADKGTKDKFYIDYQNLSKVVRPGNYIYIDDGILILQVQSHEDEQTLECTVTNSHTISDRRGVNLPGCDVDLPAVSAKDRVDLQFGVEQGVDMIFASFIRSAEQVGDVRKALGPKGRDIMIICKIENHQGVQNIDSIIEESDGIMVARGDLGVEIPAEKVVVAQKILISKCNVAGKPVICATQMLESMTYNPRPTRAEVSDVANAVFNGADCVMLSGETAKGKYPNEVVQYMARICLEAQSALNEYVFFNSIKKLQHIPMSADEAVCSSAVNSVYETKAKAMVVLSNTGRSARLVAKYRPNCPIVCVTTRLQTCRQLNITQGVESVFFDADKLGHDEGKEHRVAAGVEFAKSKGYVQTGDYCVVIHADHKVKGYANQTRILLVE
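In 50 mM imidazole pH 7.2 with 7 mM MgCl2, LmPK (0.1 nM) turned over PEP (0.5 mM) and ADP (0.1 mM) for 1 h at room temperature. Luciferase read-out of ATP.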
Cycloheximide cs: affects cycloheximide protein synthesis inhibition readout, counter-screen | cell reporter, cycloheximide protein synthesis inhibition counterscreen | max response, % | hit rate 12% among 300,000; in the data active = max response mostly above about 13%, no sharp cut-off; inactive = mostly below about 14%; note: read at 38.3 µM for the half of the compounds with a filed dose; 0% is about no effect
* marks the source's active call; other numbers are inactive results; ? = inconclusive; / = not tested or not shown; [ ] = remark or other dose. Unless noted, calls come from the whole dose curve; as a rule, active = well fitted curve in the direction sought with a large enough effect; inconclusive = small, poorly fitted or top-dose-only effect, or another doubt; inactive = no such curve, though single readings can be large; an effect the other way counts as inactive or inconclusive.

SMILES | FBPA Giardia inh | Shiga toxin inh | RE007 growth inh | Tb PYK inh | LmPK inhibitor | Cycloheximide cs
COc1ccc(NC(=O)COc2ccccc2)cc1Cl | -1.1% | / | 16.0% | -1.2% | 3.1% | 12.6
Cc1ccc(Oc2cc(-n3nc(C)cc3C)ncn2)cc1 | 3.2% | 58.5* | -19.7% | -4.4% | -17.2% | 17.1*
CCC(=O)O[C@H]1C(O[C@@H]2C(C)[C@H](O[C@H]3C[C@@](C)(OC)C(O)C(C)O3)C(C)C(=O)OC(CC)[C@@](C)(O)C(O)[C@H](C)C(=O)C(C)C[C@]2(C)O)OC(C)CC1N(C)C (stereo partly specified) | ? | / | / | -3.2% | / | /
Cc1ccsc1CN(C(=O)COc1cccc(C)c1C)C1CCS(=O)(=O)C1 (stereo unspecified) | / | / | / | -6.0% | / | /
Cc1ccnc(NC(=O)c2cc([N+](=O)[O-])cc([N+](=O)[O-])c2)c1 | -2.9% | 21.0 | 13.3% | 1.1% | -6.1% | 7.4
CCOc1cc2sc(N3CCC(C(=O)Nc4ccc(C)cc4)CC3)nc2cc1Br | / | 148.8* | / | -18.0% | / | 55.0*
Cc1ccc(-n2ncc3c(SCC(N)=O)ncnc32)cc1C | 16.7% | 51.6* | 5.8% | 4.8% | -1.7% | 47.7*
Cc1cccc(C(=O)Nc2ccc(C(=O)N3CCCCC3C)cc2)c1 (stereo unspecified) | 5.3% | 29.5 | -10.9% | -8.6% | 9.0% | 23.6*
Cc1ccc(C)n1-c1nnc(N2CCCC(C(=O)Nc3ccc(C(C)C)cc3)C2)s1 (stereo unspecified) | / | / | / | 0.8% | / | /
COc1ccc(-c2nc(C(=O)Nc3cccc(C(C)=O)c3)nn2-c2ccccc2Cl)cc1 | / | / | / | 6.1% | / | /
CC(=O)OC1CCC2(C)C(=CC=C3C2CCC2(C)C3CCC2C(C)/C=C/C(C)C(C)C)C1(C)C (stereo unspecified) | 5.9% | / | / | / | / | /
COc1ccc(-c2cc(C(=O)NCCc3ccc(Cl)cc3)[nH]n2)cc1 | / | / | / | -6.9% | / | /
CC(C)(C)c1ccc(C(=O)Nc2ccc(C(=O)OCc3cc(=O)n4ccsc4n3)cc2)cc1 | / | / | / | 4.2% | / | /
N#Cc1nc(Cc2ccccc2)oc1NCc1ccccc1Cl | -7.3%[12.9 µM] | 40.7* | 4.6% | -5.3% | -0.2% | 48.3*
CC(=O)Nc1ccc(/C=C/c2noc(-c3ccccc3O)n2)cc1 | 4.5% | 53.7* | -6.5% | 7.5% | 0.4% | 21.0
O=C(NCCN1CCOCC1)c1cc(-c2cccc(O)c2)on1 | -1.0% | 22.7 | 5.5% | -1.5% | -8.7% | 10.1
COc1ccccc1NC(=O)CSc1nc(-c2ccc(C(C)(C)C)cc2)c(C#N)c(=O)[nH]1 | / | / | / | -7.2% | / | /
O=C(Nc1nc(-c2ccccc2)ns1)c1ccncc1 | -3.9% | 18.2 | 8.5% | ? | 3.3% | 1.7
Cc1ccc(CN(C(=O)c2ccccc2Br)C2CCS(=O)(=O)C2)o1 (stereo unspecified) | / | / | / | -6.2% | / | /
O=C(O)CCC1COc2ccccc2O1 (stereo unspecified) | 3.3% | -8.6 | -1.8% | 1.5% | 1.2% | 0.5
CSc1ccc(C2c3[nH]c4ccccc4c3CCN2C(=O)c2ccnn2C)cc1 (stereo unspecified) | -0.1% | 72.0* | 13.0% | -7.1% | -2.4% | 35.4*
Cc1cc(C)n2nc(N)c(N=Nc3cccc(Cl)c3)c2n1 | -11.7% | 16.5 | -13.8% | 2.9% | -5.6% | 7.6
Cc1ccc2c(Sc3ccc(Cl)cc3)c(C(=O)NCCC(C)C)[nH]c2c1 | / | / | / | -2.4% | / | /
N/C(=N\OC(=O)/C=C/c1ccccc1Cl)c1ccncc1 | 3.9% | 137.4* | -16.4% | 0.8% | -8.6% | 66.5*
O=c1[nH]cnc2scc(C3COc4ccccc4O3)c12 (stereo unspecified) | 15.8% | -3.4 | -1.2% | -0.1% | 1.8% | 13.8*
SMILES | FBPA Giardia inh | Shiga toxin inh | RE007 growth inh | Tb PYK inh | LmPK inhibitor | Cycloheximide cs
Nc1nc(Nc2ccccc2)nc2ccccc12 | -7.5% | 56.2 | ? | -23.3% | 15.8µM* | 28.2
C/[N+]([O-])=C/c1c(OCc2ccccc2)ccc2ccccc12 | 1.3% | 32.0 | 1.1% | 1.2% | 3.6% | 3.9
CCOC(=O)c1cc(C(=O)Nc2cccc(C)c2)nn1C | 1.6% | 154.5* | -0.6% | -8.7% | -27.3% | 40.4*
COc1ccc(C(C#N)N2CCCCCC2)cc1OC (stereo unspecified) | 0.7% | 7.0 | 9.0% | 2.5% | 0.0% | -1.7
CC(C)(C)c1ccc(S(=O)(=O)/N=C2\C=C(NS(=O)(=O)c3ccccc3)C(=O)c3ccccc32)cc1 | ? | -5.5 | -14.7% | -19.6% | -1.8% | 0.4
C#CCNc1ccc([N+](=O)[O-])cc1 | -8.9% | 22.2 | -4.9% | -3.8% | -4.9% | 16.3*
O=C(COC(=O)c1ccccc1[N+](=O)[O-])NC(=O)c1ccccc1 | / | / | 35.5% | 0.7% | / | /
COc1ccc(C(C[N+](=O)[O-])c2c(C)cc3ccccn23)cc1 (stereo unspecified) | ? | -2.5 | ? | -5.2% | -0.2% | 12.8
CO/N=C(/C(=O)N[C@@H]1C(=O)N2C(C(=O)OC(C)OC(C)=O)=C(COC(N)=O)CS[C@H]12)c1ccco1 (stereo partly specified) | / | / | / | 0.0% | / | /
Cc1ccc(/C=C/C(=O)c2ccc(O)cc2)cc1 | -5.5% | 49.3* | -12.5% | 0.2% | -19.1% | 28.4*
O=C(c1ccccc1)c1ccc(N2CCOCC2)c(F)c1 | -2.1% | 131.4* | ? | 0.6% | -4.4% | 20.5*
Cc1ccc(-c2nc(CN(C)C(C3CC3)C3CC3)c(C)o2)cc1 | -0.4% | 21.5 | -3.0% | -15.9% | 6.2% | 12.8
CNc1ccccc1C(=O)OCC(=O)c1ccc(F)cc1 | -13.5% | 121.6* | 3.6% | 6.4% | 9.4% | 80.1*
CNC(=O)c1c(Cl)cnn1-c1ccc(C)cc1 | 0.6% | 55.4* | -6.8% | -4.1% | -4.6% | 21.2*
O=C(N/N=C/c1ccncc1)c1ccccc1 | 0.7% | 55.3* | -4.1% | -9.4% | -7.1% | 21.0*
Cc1ccc2oc(-c3ccccc3)cc(=O)c2c1 | 0.2% | / | / | / | / | /
CC(=O)N1CCCc2cc(S(=O)(=O)N3CCN(c4ccccc4F)CC3)ccc21 | / | / | / | -3.0% | / | /
O=C(CSc1nnc2ccccn12)N1CCc2ccccc2C1 | -3.7% | 135.6* | -7.4% | -3.4% | -7.0% | 29.4*
CCn1cc(-c2n[nH]c(=S)n2-c2ccc(C)cc2Br)c(=O)c2ccc(C)nc21 | 4.4% | -3.9 | -18.0% | ? | 7.94µM* | -3.4
Cc1ccc(OCc2cc(C(=O)N3CC4C[C@@H]5CC3C[C@H](C4)C5)no2)cc1C | / | 134.6* | -9.3% | 6.8% | -2.4% | 34.6*
CCN=c1scc(-c2ccc(F)cc2)n1/N=C/c1ccccn1 | -9.1% | 82.1* | 5.1% | 1.2% | 6.7% | 47.9*
CCN(Cc1ccccc1)Cc1ccc(OCc2ccccc2)cc1 | ? | 25.8 | -29.3% | 19.1% | -0.6% | 15.0*
COc1ccc(OCC(=O)O/N=C(\N)Cc2cccs2)cc1 | -1.2% | 63.5* | 2.5% | 0.4% | -0.1% | 21.9*
Cc1cccc(N2CCN(CCCNc3ncnc4onc(-c5ccc(F)cc5)c34)CC2C)c1 (stereo unspecified) | / | / | / | 0.7% | / | /
O=[N+]([O-])c1ccc(/C=C/c2ccncc2)cc1 | -5.4% | 68.4* | / | 6.0% | -0.8% | 30.4*
Cc1ccc(NC(=O)CCCC2CCCCC2)c(O)c1 | / | 109.3* | -9.6% | 4.2% | -1.5% | 34.3*
COc1ccc(C(c2sc3ncnn3c2O)N2CCN(c3ccccc3F)CC2)cc1OC (stereo unspecified) | 10.2% | 9.1 | -15.1% | 1.0% | -1.2% | 20.3*
Cc1ccc(NC(=O)COC(=O)c2ccco2)cc1C | / | / | 18.9% | 0.6% | / | /
